The source of these data is PubChem BioAssay (EPA / NIEHS).

For one test, the system named is NCBI gene 100848466. Briefly: NVS_NR_bPR: NovaScreen (NVS) Nuclear Receptor Binding Assay for bovine Progextron Receptor (PR) (AID 2283343).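 For AC50: actives lower bound radioligand signal below DMSO meaning displacement of the label.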 In short, it runs like this: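 Steps: bovine uterine membranes were dosed with chemical alongside radioligand, incubated 18 hours, then radiodetected by scintillation counting. Initial testing used 25 uM in duplicate; confirmed actives were rerun as concentration series.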

Test [1] addresses human Constitutive Androstane Receptor (CAR), NR1I3 (gene 9970) (UniProt Q14994). Briefly: NVS_NR_hCAR_Antagonist: NovaScreen (NVS) Nuclear Receptor Binding Assay for human Constitutive Androstane Receptor Antagonism (CAR) (AID 2283344). Put shortly:
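Single 25 uM duplicate primary screen, with concentration-series follow-up on actives. Cell-free binding format run in antagonist mode, TR-FRET signal taken 1 h post-dose; activity is signal loss relative to DMSO.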

Test [2] deals with bovine Estrogen Receptor (ER), ESR1 (gene 407238) (UniProt P49884). The test is described as follows: NVS_NR_bER: NovaScreen (NVS) Nuclear Receptor Binding Assay for bovine Estrogen Receptor (ER) (AID 2283345).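 Note: actives lower the bound radioligand count which means they displace the ER ligand.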 In short, it runs like this: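 Bovine uterine membranes; tritiated or iodinated radioligand; competitive displacement; 18 h; scintillation read; DMSO negative control; 25 uM duplicates, then concentration series for actives.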

The target in test [3] is Estrogen receptor (Homo sapiens) (UniProt P03372). The test is described as follows: OT_ER_ERaERa_1440: Odyssey Thera (OT) 24-hour HEK293T Protein-Complementation Assay for Estrogen Receptor-alpha/-alpha Homodimer (AID 2283349).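 Note: hits raise fluorescence above DMSO for agonists and antagonists alike.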 In short, it runs like this:
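Stably transfected HEK293T; ERα LBD homodimer PCA. 24 h dosing, fluorescence intensity read, gain-of-signal vs DMSO.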

Test [4] has the same target. Briefly: OT_ER_ERaERa_0480: Odyssey Thera (OT) 8-hour HEK293T Protein-Complementation Assay for Estrogen Receptor-alpha/-alpha Homodimer (AID 2283351).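 Note: rise in fluorescence from reassembled reporter fragments on ERα LBD homodimer in nucleus or whole cell.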 In short, it runs like this: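 Measures ERα LBD (aa 310-547) homodimer complementation in stably transfected HEK293T at 8 h post-dose, with fluorescence intensity quantified on a laser scanning cytometer relative to DMSO controls.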

In test [5] the target is T1, Estrogen receptor (Homo sapiens) + Estrogen receptor beta (Homo sapiens) (UniProt P03372+Q92731). Briefly: OT_ER_ERaERb_0480: Odyssey Thera (OT) 8-hour HEK293T Protein-Complementation Assay for Estrogen Receptor-alpha/-beta Heterodimer (AID 2283352). In short, it runs like this:
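Fluorescence increase from reconstituted reporter fragments, quantified by laser scanning cytometer, reflects ER-alpha/ER-beta heterodimer formation in human HEK293T cells. Exposure 8 h; positive-direction fitting against DMSO vehicle.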

Test [6] concerns the target Androgen Receptor/SRC-1 Co-activator, AR (gene 367) (UniProt P10275). The test is described as follows: OT_AR_ARSRC1_0960: Odyssey Thera (OT) 16-hour HEK293T Protein-Complementation Assay for Androgen Receptor/SRC-1 Co-activator (AID 2283353).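 Note: actives raise the signal above DMSO so potency reflects increased AR and SRC-1 complex.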 Put shortly:
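Sixteen-hour cell assay: Venus halves fused to AR and SRC-1 in HEK293T report binding. Images at 488/635 nm give an N/C ratio in the 488 nm channel over ≥400 cells, analysed as signal increase over DMSO.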

For test [7] the target is unchanged. Briefly: OT_AR_ARSRC1_0480: Odyssey Thera (OT) 8-hour HEK293T Protein-Complementation Assay for Androgen Receptor/SRC-1 Co-activator (AID 2283354).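 Note: hits raise the complementation signal above DMSO so AC50 marks enhancers.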 In short, it runs like this:
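After 8 h dosing, stably expressing HEK293T cells with split-Venus AR/SRC-1 fusions were imaged (488, 635nm). The 488nm N/C ratio per image gave the endpoint, analysed in the positive direction against DMSO.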

In test [8] the target is T1, Estrogen receptor (Homo sapiens) + Estrogen receptor beta (Homo sapiens). Briefly: OT_ER_ERaERb_1440: Odyssey Thera (OT) 24-hour HEK293T Protein-Complementation Assay for Estrogen Receptor-alpha/-beta Homodimer (AID 2283356).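 Note: heteromer of ER alpha and ER beta binding domains; hits raise reporter fluorescence and both agonists and antagonists give an increase.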 Put shortly:
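Fragment complementation between ER alpha (310-547) and ER beta (263-489) ligand-binding domains in HEK293T cells; signal read 24 h post-dosing by laser scanning cytometer. Gain of fluorescence relative to DMSO fitted.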

Test [9] has as its target Estrogen receptor beta (Homo sapiens) (UniProt Q92731). The test is described as follows: OT_ER_ERbERb_0480: Odyssey Thera (OT) 8-hour HEK293T Protein-Complementation Assay for Estrogen Receptor-beta/-beta Homodimer (AID 2283357).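 Note: active means signal gain over DMSO baseline.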 In short, it runs like this:
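Fluorescence gain from complemented reporter fragments on ER-beta LBD homodimer in HEK293T was quantified against DMSO controls after 8 h treatment, fixation in 4% formaldehyde and Draq5 staining.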

Test [10] deals with Retinoic acid receptor alpha (Homo sapiens) (UniProt P10276). Briefly: NVS_NR_hRAR_Antagonist: NovaScreen (NVS) Nuclear Receptor Binding Assay for human Retinoic Acid Alpha Receptor Antagonism (RAR) (AID 2283358). Put shortly: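 Chemicals were first tested in duplicate at 25 uM, then actives in concentration series, in a cell-free TR-FRET antagonist binding format. Measurements were taken 2 hours after dosing and loss of signal was evaluated against DMSO controls.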

For test [11], the target named is chimpanzee Androgen Receptor (AR), AR (gene 747460) (UniProt O97775). The test is described as follows: NVS_NR_cAR: NovaScreen (NVS) Nuclear Receptor Binding Assay for chimpanzee Androgen Receptor (AR) (AID 2283346). In short, it runs like this: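 Cell-free radioligand displacement using receptor protein extracted from Sf9/Sf21 cells; bound radioligand measured by scintillation counting 72 hours after chemical dosing. Loss of signal versus DMSO baseline indicates binding; primary screen single-concentration in duplicate at 25 uM, actives followed in concentration series.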

In test [12] the target is Bile acid receptor (Homo sapiens) (UniProt Q96RI1). The test is described as follows: NVS_NR_hFXR_Antagonist: NovaScreen (NVS) Nuclear Receptor Binding Assay for human Farnesoid X Receptor Antagonism (FXR) (AID 2283350). Put shortly:
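Antagonist-format time-resolved FRET binding assay with extracted human receptor protein, read 1 hour after compound addition. Compounds first screened at 25 uM in duplicate, then actives tested in concentration series, with loss of signal relative to DMSO.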

In test [13] the target is Estrogen receptor (Homo sapiens) (UniProt P03372). Briefly: NVS_NR_hER: NovaScreen (NVS) Nuclear Receptor Binding Assay for human Estrogen Receptor (ER) (AID 2283348). Put shortly: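 Radiodetection of ligand displacement in a lysate-based, cell-free format using MCF7 extracts, read at 18 hours. Duplicate 25 uM primary testing, then concentration series for actives.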
Test [14] deals with Bile acid receptor (Homo sapiens) (UniProt Q96RI1). The test is described as follows: NVS_NR_hFXR_Agonist: NovaScreen (NVS) Nuclear Receptor Binding Assay for human Farnesoid X Receptor Agonism (FXR) (AID 2283347). Put shortly:
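Agonist-mode FXR assay read by time-resolved FRET 1 h after compound addition, using isolated human receptor protein without cells. Duplicate 25 uM single-point primary screen, concentration series for confirmed actives; DMSO as baseline.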

Test [15] deals with rat Mineralocorticoid Receptor (MR), Nr3c2 (gene 25672) (UniProt P22199). Briefly: NVS_NR_rMR: NovaScreen (NVS) Nuclear Receptor Binding Assay for rat Mineralocorticoid Receptor (MR) (AID 2283355). Put shortly:
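Single-concentration duplicate screen (25 uM) of radioligand binding in adrenalectomized rat brain supernatant; scintillation detection 24 h after dosing. Positive and negative controls ran on each plate, and confirmed actives went to concentration-response.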

Records with an inconclusive call do not appear. Calls of active or inactive are those of the source. Rule for the calls: active = hit-call score of the fitted dose curve at least 0.9, where 1 is the maximum; inconclusive = response in the unintended direction; inactive = score below 0.9.

Sequence of Androgen Receptor/SRC-1 Co-activator, AR (gene 367) (P10275 whole entry, looked up, the tested form may be a part): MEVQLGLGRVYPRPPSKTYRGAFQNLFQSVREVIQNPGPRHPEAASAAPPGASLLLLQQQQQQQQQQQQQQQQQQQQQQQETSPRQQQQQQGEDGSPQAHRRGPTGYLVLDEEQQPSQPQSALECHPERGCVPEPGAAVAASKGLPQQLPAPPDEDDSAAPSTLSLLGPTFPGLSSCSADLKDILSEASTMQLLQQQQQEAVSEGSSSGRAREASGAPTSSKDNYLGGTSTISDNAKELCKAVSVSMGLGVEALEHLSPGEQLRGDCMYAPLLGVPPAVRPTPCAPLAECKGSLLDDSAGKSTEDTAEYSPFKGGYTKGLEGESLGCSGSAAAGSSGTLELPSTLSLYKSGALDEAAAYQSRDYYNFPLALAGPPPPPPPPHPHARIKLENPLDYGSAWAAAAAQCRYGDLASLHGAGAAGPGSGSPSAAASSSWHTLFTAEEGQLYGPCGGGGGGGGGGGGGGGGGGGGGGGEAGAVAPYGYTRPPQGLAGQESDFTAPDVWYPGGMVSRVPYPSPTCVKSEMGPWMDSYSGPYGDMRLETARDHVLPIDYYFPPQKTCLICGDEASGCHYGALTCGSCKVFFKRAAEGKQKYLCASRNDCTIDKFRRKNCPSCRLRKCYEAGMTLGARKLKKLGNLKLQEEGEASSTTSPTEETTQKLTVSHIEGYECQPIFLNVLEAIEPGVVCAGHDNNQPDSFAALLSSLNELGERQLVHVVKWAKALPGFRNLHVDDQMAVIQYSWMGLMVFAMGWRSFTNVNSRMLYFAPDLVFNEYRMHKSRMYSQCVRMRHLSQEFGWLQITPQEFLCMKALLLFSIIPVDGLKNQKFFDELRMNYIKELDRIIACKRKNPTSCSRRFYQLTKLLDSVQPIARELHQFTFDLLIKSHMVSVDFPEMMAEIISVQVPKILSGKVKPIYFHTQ
Sequence of Retinoic acid receptor alpha (Homo sapiens) (P10276 whole entry, looked up): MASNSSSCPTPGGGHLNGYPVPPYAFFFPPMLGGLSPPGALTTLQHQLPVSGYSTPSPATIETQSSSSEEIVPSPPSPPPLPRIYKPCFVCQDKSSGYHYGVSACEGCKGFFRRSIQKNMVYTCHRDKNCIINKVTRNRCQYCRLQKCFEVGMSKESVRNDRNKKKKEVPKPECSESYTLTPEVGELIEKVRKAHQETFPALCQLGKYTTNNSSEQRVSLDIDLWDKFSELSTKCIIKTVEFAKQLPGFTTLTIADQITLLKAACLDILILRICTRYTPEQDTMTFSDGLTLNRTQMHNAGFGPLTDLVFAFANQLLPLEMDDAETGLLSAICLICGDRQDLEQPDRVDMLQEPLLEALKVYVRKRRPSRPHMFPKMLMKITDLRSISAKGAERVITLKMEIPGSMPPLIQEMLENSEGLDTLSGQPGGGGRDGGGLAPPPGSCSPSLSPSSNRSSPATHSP
Sequence of Estrogen receptor beta (Homo sapiens) (Q92731 whole entry, looked up, the tested form may be a part): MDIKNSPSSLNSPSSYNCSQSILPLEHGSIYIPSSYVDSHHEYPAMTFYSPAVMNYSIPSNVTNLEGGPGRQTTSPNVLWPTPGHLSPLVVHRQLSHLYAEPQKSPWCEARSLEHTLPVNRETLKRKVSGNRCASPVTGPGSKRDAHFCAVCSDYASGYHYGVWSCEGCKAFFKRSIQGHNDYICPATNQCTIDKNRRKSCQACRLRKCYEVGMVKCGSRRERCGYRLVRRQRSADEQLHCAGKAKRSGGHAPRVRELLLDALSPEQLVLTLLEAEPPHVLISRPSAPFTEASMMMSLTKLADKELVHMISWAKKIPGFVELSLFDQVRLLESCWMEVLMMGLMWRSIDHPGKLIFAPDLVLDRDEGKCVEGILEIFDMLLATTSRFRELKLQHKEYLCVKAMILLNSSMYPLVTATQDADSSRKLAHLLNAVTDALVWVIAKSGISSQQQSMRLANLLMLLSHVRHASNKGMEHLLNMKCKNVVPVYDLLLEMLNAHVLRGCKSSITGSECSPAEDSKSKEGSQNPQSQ
T1 sequence (P03372 whole entry, looked up, the tested form may be a part): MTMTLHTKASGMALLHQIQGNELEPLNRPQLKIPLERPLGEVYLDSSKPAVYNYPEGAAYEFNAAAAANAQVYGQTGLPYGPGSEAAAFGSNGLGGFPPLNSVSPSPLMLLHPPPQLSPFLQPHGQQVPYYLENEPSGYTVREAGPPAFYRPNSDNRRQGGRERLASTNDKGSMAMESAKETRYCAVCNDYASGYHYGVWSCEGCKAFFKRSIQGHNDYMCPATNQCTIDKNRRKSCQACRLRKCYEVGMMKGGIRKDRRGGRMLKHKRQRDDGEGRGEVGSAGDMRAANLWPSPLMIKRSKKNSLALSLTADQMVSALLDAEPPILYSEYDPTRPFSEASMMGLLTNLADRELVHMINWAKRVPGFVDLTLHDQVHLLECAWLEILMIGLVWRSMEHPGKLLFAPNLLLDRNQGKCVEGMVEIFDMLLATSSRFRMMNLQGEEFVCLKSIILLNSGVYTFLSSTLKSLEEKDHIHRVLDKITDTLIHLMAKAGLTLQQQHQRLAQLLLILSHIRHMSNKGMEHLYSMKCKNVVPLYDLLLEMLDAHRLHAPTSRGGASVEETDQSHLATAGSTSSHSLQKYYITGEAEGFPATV
T1 sequence (Q92731 whole entry, looked up, the tested form may be a part): as the sequence (Q92731 whole entry, looked up, the tested form may be a part) above
Sequence of Estrogen receptor (Homo sapiens) (P03372 whole entry, looked up, the tested form may be a part): as the sequence (P03372 whole entry, looked up, the tested form may be a part) above
Sequence of human Constitutive Androstane Receptor (CAR), NR1I3 (gene 9970) (Q14994 whole entry, looked up): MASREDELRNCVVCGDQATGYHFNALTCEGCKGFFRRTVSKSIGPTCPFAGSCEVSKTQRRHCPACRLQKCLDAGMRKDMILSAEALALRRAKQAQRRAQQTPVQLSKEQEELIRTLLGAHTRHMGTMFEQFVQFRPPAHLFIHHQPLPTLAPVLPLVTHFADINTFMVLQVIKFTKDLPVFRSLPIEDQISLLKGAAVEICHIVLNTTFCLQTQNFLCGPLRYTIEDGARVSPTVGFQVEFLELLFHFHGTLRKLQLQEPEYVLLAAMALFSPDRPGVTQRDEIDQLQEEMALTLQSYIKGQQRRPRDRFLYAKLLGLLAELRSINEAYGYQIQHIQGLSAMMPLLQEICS
Sequence of Bile acid receptor (Homo sapiens) (Q96RI1 whole entry, looked up): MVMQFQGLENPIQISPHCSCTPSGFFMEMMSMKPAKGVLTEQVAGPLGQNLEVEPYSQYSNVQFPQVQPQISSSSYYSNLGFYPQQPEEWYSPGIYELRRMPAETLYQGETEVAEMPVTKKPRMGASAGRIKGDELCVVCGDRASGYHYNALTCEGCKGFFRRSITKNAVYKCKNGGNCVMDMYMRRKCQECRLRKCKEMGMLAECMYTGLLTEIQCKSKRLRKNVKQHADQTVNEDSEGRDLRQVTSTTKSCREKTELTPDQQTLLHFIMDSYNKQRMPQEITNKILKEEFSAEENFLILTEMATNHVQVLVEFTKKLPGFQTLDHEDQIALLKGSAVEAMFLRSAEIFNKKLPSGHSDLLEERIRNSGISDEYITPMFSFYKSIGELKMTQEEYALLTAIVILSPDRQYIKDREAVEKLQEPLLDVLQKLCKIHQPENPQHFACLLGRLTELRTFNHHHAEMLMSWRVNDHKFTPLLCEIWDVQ

For the compound `O=[N+]([O-])c1c(Cl)c(Cl)c(Cl)c(Cl)c1Cl`, the outcome (in the test on NCBI gene 100848466; in test [1]; in test [2]; in [3]; in test [4]; in [5]) was inactive. Also, the compound was called inactive in test [6], in test [7], in [8], in test [9] and in [10].
As a reminder, the AC50 is the concentration giving half of the maximal activity seen. Turning to `COP(=S)(OC)Oc1ccc([N+](=O)[O-])cc1`, the AC50 was 7.33 µM (active) in the test with NCBI gene 100848466 and 14.6 µM (active) in [11]. The call in [1], in [12], in [4], in [5], in test [8] and in test [9] was inactive.
Turning to `CCC(C)(C)C(=O)OC1=C(c2ccc(Cl)cc2Cl)C(=O)OC12CCCCC2`, the compound was called inactive in [3], in test [12], in [5], in test [7] and in [8]. Further, the AC50 in test [6] was 82.4 µM (active).
For `O=C(NC(=O)c1c(F)cccc1F)Nc1ccc(OC(F)(F)C(F)OC(F)(F)F)c(Cl)c1` (configuration not stated), the compound was classed as inactive in [13], in test [3], in test [4], in [5], in test [8] and in test [9].
On to `CN1CSC(=S)N(C)C1`, for which the call in [1], in test [13], in test [3], in test [4] and in [9] was inactive. The AC50 in test [12] was 9.27 µM (active).
Turning to `Clc1ccccc1-c1nnc(-c2ccccc2Cl)nn1`, the call in test [3], in test [4], in [5], in test [8] and in test [9] was inactive.
With `COC(=O)c1ccccc1S(=O)(=O)NC(=O)Nc1nc(C)nc(OC)n1`, the compound was classed as inactive in test [12] and in test [10].
With `O=S1OCC2C(CO1)C1(Cl)C(Cl)=C(Cl)C2(Cl)C1(Cl)Cl` (configuration not stated), the call in test [1], in test [13], in test [3], in test [4] and in test [10] was inactive. For the same compound, the AC50 in [6] is 34.5 µM (active); in test [7], 31.8 µM (active).
Take `CCC(C)(NC(=O)c1cc(Cl)c(C)c(Cl)c1)C(=O)CCl` (configuration not stated): the outcome in test [3], in test [4], in test [5], in [8] and in [9] was inactive.
For the compound `COC(=O)c1ccccc1CS(=O)(=O)NC(=O)Nc1nc(OC)cc(OC)n1`, the result in [2], in test [14] and in test [13] was inactive.
For the compound `C#CCN1C(=O)COc2cc(F)c(N3C(=O)C4=C(CCCC4)C3=O)cc21`, the compound was classed as inactive in test [3], in test [4], in test [6], in test [7] and in test [8].
Take `Cc1[nH]c(=O)n(C(C)(C)C)c(=O)c1Cl`: the compound was classed as inactive in [3], in test [4], in [6] and in test [7].
As for `COP(=O)(OC)OC=C(Cl)Cl`, the compound was classed as inactive in test [13], in test [3], in test [4], in test [5], in [8] and in test [9].
Consider `CNC(=O)/C=C(\C)OP(=O)(OC)OC`, for which the outcome in test [1], in test [3], in test [4], in [5], in test [8] and in [9] was inactive.
Take `CCc1ccc(C(=O)NN(C(=O)c2cc(C)cc(C)c2)C(C)(C)C)cc1`: the compound was classed as inactive in test [3], in [12], in [4], in [8] and in [9].
Take `OCCOc1ccccc1`: the compound was called inactive in [14], in [3], in [4], in test [8] and in [9].
As for `CC1(c2ccc(Oc3ccccc3)cc2)OC(=O)N(Nc2ccccc2)C1=O` (configuration not stated), the call in [3], in test [4], in test [5], in test [8], in test [9] and in test [10] was inactive. The AC50 in [12] was 10 µM (active).
Turning to `CCOC1Oc2ccc(OS(C)(=O)=O)cc2C1(C)C` (configuration not stated), the call in test [3], in [4], in test [5], in [6], in test [7] and in test [8] was inactive. For the same compound, the compound was classed as inactive in [9].
For `N#CN`, the result in [3], in test [4], in [5], in test [8] and in test [9] was inactive.
Take `CCC(C)Nc1c([N+](=O)[O-])cc(C(C)(C)C)cc1[N+](=O)[O-]` (configuration not stated): the compound was classed as inactive in [3], in test [4] and in test [9]. Besides, the AC50 is 34.7 µM (active) in test [5] and 69.9 µM (active) in test [8].
Regarding `COC(=O)c1ccccc1S(=O)(=O)NC(=O)N(C)c1nc(C)nc(OC)n1`, the compound was called inactive in test [2], in test [14], in [13], in test [15] and in [10].
Consider `CCN(CC)C(=O)SCc1ccc(Cl)cc1`, for which the compound was called inactive in test [3], in test [12] and in [4].
As to `CNC(=O)Oc1cccc(N=CN(C)C)c1`, the compound was called inactive in test [3], in [4], in [5], in [8] and in [9].
Consider `CC(C)N(C(=O)COc1nnc(C(F)(F)F)s1)c1ccc(F)cc1`, for which the compound was classed as inactive in test [3], in test [4] and in test [9].
Take `CCCN(CCC)c1c([N+](=O)[O-])cc(C(F)(F)F)cc1[N+](=O)[O-]`: the outcome in test [1], in test [13], in test [3], in [4], in [6] and in test [7] was inactive.
As for `Cc1cc(C)nc(NC(=O)NS(=O)(=O)c2ccccc2C(=O)OC2COC2)n1`, the call in test [1] and in [14] was inactive.
In the case of `O=C(O)CCCOc1ccc(Cl)cc1Cl`, the outcome in test [1], in test [6], in [7] and in [9] was inactive.
